Source: PubChem BioAssay (NCI)
About 83,000 compounds went through this panel and 20% of them were active in at least one assay; those are over-represented in the sample as a whole.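 Growth was measured after 48 h exposure to one concentration of compound in 96-well plates. Values under 10 count as active.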 Activity calls are given as the source filed them.

Assays:
Test in all cases: NCI-60 one-dose screen, 48 h (100 = growth as untreated, 0 = no growth, -100 = all killed)
Settings in all cases: 10 µM unless noted
SK-MEL-2 melanoma = tested on: SK-MEL-2 melanoma
EKVX NSCLC = tested on: EKVX NSCLC
SN12C renal = tested on: SN12C renal
UO-31 renal = tested on: UO-31 renal
TK-10 renal = tested on: TK-10 renal
ACHN renal = tested on: ACHN renal
A498 renal = tested on: A498 renal
CCRF-CEM leukemia = tested on: CCRF-CEM leukemia
MOLT-4 leukemia = tested on: MOLT-4 leukemia
RPMI-8226 leukemia = tested on: RPMI-8226 leukemia
OVCAR-8 ovarian = tested on: OVCAR-8 ovarian
OVCAR-5 ovarian = tested on: OVCAR-5 ovarian
OVCAR-4 ovarian = tested on: OVCAR-4 ovarian
SK-OV-3 ovarian = tested on: SK-OV-3 ovarian
IGROV1 ovarian = tested on: IGROV1 ovarian
OVCAR-3 ovarian = tested on: OVCAR-3 ovarian
NCI/ADR-RES ovarian = tested on: NCI/ADR-RES ovarian
SR leukemia = tested on: SR leukemia
HS 578T breast = tested on: HS 578T breast
CAKI-1 renal = tested on: CAKI-1 renal

Measured: growth

N#Cc1c(-c2cccc(Cl)c2Cl)cc(-c2c[nH]c3ccccc23)[nH]c1=O
inactive: SK-MEL-2 melanoma 87.7% | EKVX NSCLC 53% | SN12C renal 53.6% | UO-31 renal 43.1% | TK-10 renal 108% | ACHN renal 59% | A498 renal 128% | CCRF-CEM leukemia 33.1% | MOLT-4 leukemia 41% | RPMI-8226 leukemia 44.4% | OVCAR-8 ovarian 72.5% | OVCAR-5 ovarian 83.9% | OVCAR-4 ovarian 75.2% | SK-OV-3 ovarian 94.4% | IGROV1 ovarian 71% | OVCAR-3 ovarian 86.1% | NCI/ADR-RES ovarian 76.5%

CC1(C)CC[C@]2(C(=O)O)CC[C@]3(C)C(=CCC4[C@@]5(C)C[C@@H](O)[C@@H]6OC(c7ccc(F)cc7)OC[C@@]6(C)C5CC[C@]43C)C2C1 (stereo partly specified)
active: SR leukemia 7.73% | RPMI-8226 leukemia 9.02%
inactive: SK-MEL-2 melanoma 18.1% | EKVX NSCLC 20.5% | SN12C renal 31.8% | UO-31 renal 25.6% | TK-10 renal 26.9% | ACHN renal 13.3% | A498 renal 46.8% | CCRF-CEM leukemia 14.6% | OVCAR-8 ovarian 29.3% | OVCAR-5 ovarian 63.4% | OVCAR-4 ovarian 44% | SK-OV-3 ovarian 85.7% | IGROV1 ovarian 43.4% | OVCAR-3 ovarian 24% | HS 578T breast 48.1% | NCI/ADR-RES ovarian 30.2%

Cc1ccc(NC(=O)[C@]23CCC(C)(C)CC2C2=CCC4[C@@]5(C)C[C@@H](O)[C@H](O)[C@@](C)(CO)C5CC[C@@]4(C)[C@]2(C)CC3)cc1 (stereo partly specified)
active: A498 renal -1.05% | CCRF-CEM leukemia -1.64% | MOLT-4 leukemia 0.258% | SR leukemia -11.8% | RPMI-8226 leukemia -29.1% | OVCAR-5 ovarian 6.37%
inactive: SK-MEL-2 melanoma 34.1% | EKVX NSCLC 24.4% | UO-31 renal 25.4% | TK-10 renal 48% | ACHN renal 23.7% | CAKI-1 renal 29.2% | OVCAR-8 ovarian 44.9% | OVCAR-4 ovarian 38.7% | SK-OV-3 ovarian 28.4% | IGROV1 ovarian 54.3% | OVCAR-3 ovarian 41.2% | HS 578T breast 32.4% | NCI/ADR-RES ovarian 31.4%

CCCCCCCCc1ccc(C(=O)Nc2ccc(C)cc2C(=O)O)cc1C
inactive: SK-MEL-2 melanoma 97.5% | EKVX NSCLC 88.4% | UO-31 renal 78.6% | TK-10 renal 102% | ACHN renal 84.4% | CAKI-1 renal 78.2% | A498 renal 98.8% | CCRF-CEM leukemia 79.8% | MOLT-4 leukemia 90.8% | SR leukemia 88.2% | RPMI-8226 leukemia 82.7% | OVCAR-8 ovarian 93.2% | OVCAR-5 ovarian 115% | OVCAR-4 ovarian 102% | SK-OV-3 ovarian 100% | IGROV1 ovarian 98.2% | OVCAR-3 ovarian 108% | HS 578T breast 93.1% | NCI/ADR-RES ovarian 96.3%

C=C1CC[C@@H]2[C@]3(C)COC(c4cn[nH]c4-c4ccc(C)cc4)O[C@@H]3CC[C@@]2(C)[C@@H]1C/C=C1/C(=O)OCC1O (stereo partly specified)
inactive: SK-MEL-2 melanoma 51.4% | EKVX NSCLC 12.9% | TK-10 renal 49% | A498 renal 133% | MOLT-4 leukemia 13.9% | OVCAR-5 ovarian 20.4% | OVCAR-4 ovarian 31.9% | SK-OV-3 ovarian 79.9% | IGROV1 ovarian 24%
active: SN12C renal 7.06% | UO-31 renal 4.54% | ACHN renal -53.5% | CCRF-CEM leukemia -17.8% | SR leukemia -25% | RPMI-8226 leukemia -25.2% | OVCAR-8 ovarian -21.7% | OVCAR-3 ovarian -23.1% | NCI/ADR-RES ovarian -41.8%
